The whole screen tested about 3,200 compounds, of which about 300 (9.4%) showed activity. The list comes from a sample in which actives are over-represented; it also holds similar structures and randomly drawn compounds.
System: A673/TR/shEF
Assay: cell viability (LOESS-normalised, relative to median of negative controls) (log2 ratio); higher = more viable cells (less compound effect), active = hit call of the paper (over 3 MAD below the median)
Conditions: treatment time: 72 h
In short: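 Doxycycline, present or absent from 24 h before compounds, was used to induce EWS-FLI1 shRNA knockdown in A673/TR/shEF Ewing sarcoma cells at 1,500 per well in 384-well plates. Cells then received library compounds at two or more concentrations, or DMSO controls, for three days. Viability was measured by CellTiter-Glo luminescence on an Envision reader, and per-plate LOESS correction, division by the negative-control median and log2 transformation followed.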

[1] = 0.025 µM, library screen: screen2, EWS-FLI1 expression: high (no doxycycline)
[2] = 0.025 µM, library screen: screen2, EWS-FLI1 expression: low (doxycycline-induced shRNA knockdown)
[3] = 0.103 µM, library screen: screen3, EWS-FLI1 expression: high (no doxycycline)
[4] = 0.103 µM, library screen: screen3, EWS-FLI1 expression: low (doxycycline-induced shRNA knockdown)
[5] = 0.25 µM, library screen: screen1, EWS-FLI1 expression: high (no doxycycline)
[6] = 0.25 µM, library screen: screen1, EWS-FLI1 expression: low (doxycycline-induced shRNA knockdown)
[7] = 0.25 µM, library screen: screen2, EWS-FLI1 expression: high (no doxycycline)
[8] = 0.25 µM, library screen: screen2, EWS-FLI1 expression: low (doxycycline-induced shRNA knockdown)
[9] = 0.308 µM, library screen: screen3, EWS-FLI1 expression: high (no doxycycline)
[10] = 0.308 µM, library screen: screen3, EWS-FLI1 expression: low (doxycycline-induced shRNA knockdown)
[11] = 0.926 µM, library screen: screen3, EWS-FLI1 expression: high (no doxycycline)
[12] = 0.926 µM, library screen: screen3, EWS-FLI1 expression: low (doxycycline-induced shRNA knockdown)
[13] = 2.5 µM, library screen: screen1, EWS-FLI1 expression: high (no doxycycline)
[14] = 2.5 µM, library screen: screen1, EWS-FLI1 expression: low (doxycycline-induced shRNA knockdown)
[15] = 2.5 µM, library screen: screen2, EWS-FLI1 expression: high (no doxycycline)
[16] = 2.5 µM, library screen: screen2, EWS-FLI1 expression: low (doxycycline-induced shRNA knockdown)
[17] = 2.8 µM, library screen: screen3, EWS-FLI1 expression: high (no doxycycline)
[18] = 2.8 µM, library screen: screen3, EWS-FLI1 expression: low (doxycycline-induced shRNA knockdown)
[19] = 8.3 µM, library screen: screen3, EWS-FLI1 expression: high (no doxycycline)
[20] = 8.3 µM, library screen: screen3, EWS-FLI1 expression: low (doxycycline-induced shRNA knockdown)
[21] = 25 µM, library screen: screen2, EWS-FLI1 expression: high (no doxycycline)
[22] = 25 µM, library screen: screen2, EWS-FLI1 expression: low (doxycycline-induced shRNA knockdown)
[23] = 25 µM, library screen: screen3, EWS-FLI1 expression: high (no doxycycline)
[24] = 25 µM, library screen: screen3, EWS-FLI1 expression: low (doxycycline-induced shRNA knockdown)

O=c1[nH]cc(F)c(=O)[nH]1
cell viability (log2) [1]: 0.207 (inactive) | cell viability (log2) [2]: 0.0564 (inactive) | cell viability (log2) [3]: 0.0782 (inactive) | cell viability (log2) [4]: 0.0161 (inactive) | cell viability (log2) [5]: 0.0591 (inactive) | cell viability (log2) [6]: -0.00519 (inactive) | cell viability (log2) [7]: 0.172 (inactive) | cell viability (log2) [8]: 0.0764 (inactive) | cell viability (log2) [9]: 0.113 (inactive) | cell viability (log2) [10]: 0.0726 (inactive) | cell viability (log2) [11]: 0.13 (inactive) | cell viability (log2) [12]: 0.0535 (inactive) | cell viability (log2) [13]: 0.0991 (inactive) | cell viability (log2) [14]: 0.0157 (inactive) | cell viability (log2) [15]: 0.104 (inactive) | cell viability (log2) [16]: 0.00707 (inactive) | cell viability (log2) [17]: 0.139 (inactive) | cell viability (log2) [18]: 0.018 (inactive) | cell viability (log2) [19]: 0.0774 (inactive) | cell viability (log2) [20]: 0.0748 (inactive) | cell viability (log2) [21]: -0.375 (active) | cell viability (log2) [22]: -0.051 (inactive) | cell viability (log2) [23]: -0.0664 (inactive) | cell viability (log2) [24]: -0.00616 (inactive)

CN1C[C@H](O)[C@@H](O)[C@H](O)[C@H]1CO
cell viability (log2) [7]: -0.0352 (inactive) | cell viability (log2) [8]: 0.0677 (inactive) | cell viability (log2) [15]: 0.0611 (inactive) | cell viability (log2) [16]: 0.0287 (inactive)

CCC1(c2ccccc2)C(=O)NCNC1=O
cell viability (log2) [3]: 0.0813 (inactive) | cell viability (log2) [4]: 0.0528 (inactive) | cell viability (log2) [5]: 0.0645 (inactive) | cell viability (log2) [6]: 0.0903 (inactive) | cell viability (log2) [7]: 0.00606 (inactive) | cell viability (log2) [8]: 0.00378 (inactive) | cell viability (log2) [9]: 0.122 (inactive) | cell viability (log2) [10]: 0.128 (inactive) | cell viability (log2) [11]: 0.168 (inactive) | cell viability (log2) [12]: 0.0786 (inactive) | cell viability (log2) [13]: 0.179 (inactive) | cell viability (log2) [14]: 0.204 (inactive) | cell viability (log2) [15]: -0.197 (active) | cell viability (log2) [16]: -0.337 (active) | cell viability (log2) [17]: 0.146 (inactive) | cell viability (log2) [18]: 0.0526 (inactive) | cell viability (log2) [19]: 0.0966 (inactive) | cell viability (log2) [20]: 0.0601 (inactive) | cell viability (log2) [23]: 0.121 (inactive) | cell viability (log2) [24]: 0.121 (inactive)

O=C1NC(=O)C(c2ccccc2)(c2ccccc2)N1
cell viability (log2) [3]: 0.0587 (inactive) | cell viability (log2) [4]: -0.0104 (inactive) | cell viability (log2) [5]: 0.0952 (inactive) | cell viability (log2) [6]: 0.161 (inactive) | cell viability (log2) [7]: 0.143 (inactive) | cell viability (log2) [8]: 0.0547 (inactive) | cell viability (log2) [9]: 0.0798 (inactive) | cell viability (log2) [10]: 0.0371 (inactive) | cell viability (log2) [11]: 0.05 (inactive) | cell viability (log2) [12]: 0.0456 (inactive) | cell viability (log2) [13]: 0.145 (inactive) | cell viability (log2) [14]: 0.128 (inactive) | cell viability (log2) [15]: 0.044 (inactive) | cell viability (log2) [16]: 0.0796 (inactive) | cell viability (log2) [17]: 0.0207 (inactive) | cell viability (log2) [18]: 0.0711 (inactive) | cell viability (log2) [19]: -0.00351 (inactive) | cell viability (log2) [20]: 0.0628 (inactive) | cell viability (log2) [23]: 0.0771 (inactive) | cell viability (log2) [24]: 0.0956 (inactive)

CCC1(c2ccccc2)NC(=O)N(C)C1=O (stereo not given)
cell viability (log2) [5]: 0.0606 (inactive) | cell viability (log2) [6]: 0.0208 (inactive) | cell viability (log2) [13]: 0.107 (inactive) | cell viability (log2) [14]: 0.103 (inactive)

N#Cc1c2c(c(NCCCO)n3c1nc1ccccc13)CCC2
cell viability (log2) [5]: 0.146 (inactive) | cell viability (log2) [6]: 0.012 (inactive) | cell viability (log2) [13]: 0.0888 (inactive) | cell viability (log2) [14]: -0.0597 (inactive)

COc1cc(O)c2c(=O)cc(C)oc2c1CC=C(C)C
cell viability (log2) [5]: 0.113 (inactive) | cell viability (log2) [6]: 0.0803 (inactive) | cell viability (log2) [13]: 0.117 (inactive) | cell viability (log2) [14]: 0.16 (inactive)

COc1ccc(C(=O)c2ccc(O)cc2O)c(O)c1
cell viability (log2) [5]: 0.0224 (inactive) | cell viability (log2) [6]: 0.0701 (inactive) | cell viability (log2) [13]: 0.116 (inactive) | cell viability (log2) [14]: 0.108 (inactive)

COc1ccc(CN2CCN(Cc3cccc([N+](=O)[O-])c3)CC2)cc1OC
cell viability (log2) [5]: 0.0511 (inactive) | cell viability (log2) [6]: 0.032 (inactive) | cell viability (log2) [13]: 0.111 (inactive) | cell viability (log2) [14]: 0.138 (inactive)

COc1ccc2cc3[n+](cc2c1OC)CCc1cc2c(cc1-3)OCO2
cell viability (log2) [1]: 0.0792 (inactive) | cell viability (log2) [2]: 0.0888 (inactive) | cell viability (log2) [5]: 0.0876 (inactive) | cell viability (log2) [6]: 0.0916 (inactive) | cell viability (log2) [7]: 0.139 (inactive) | cell viability (log2) [8]: 0.0365 (inactive) | cell viability (log2) [13]: -0.0264 (inactive) | cell viability (log2) [14]: 0.141 (inactive) | cell viability (log2) [15]: -0.318 (active) | cell viability (log2) [16]: -0.00212 (inactive) | cell viability (log2) [21]: -1.53 (active) | cell viability (log2) [22]: -0.365 (active)

COc1cc2c(cc1OC)-c1cc3ccc(OC)c(OC)c3c[n+]1CC2
cell viability (log2) [5]: 0.021 (inactive) | cell viability (log2) [6]: 0.0361 (inactive) | cell viability (log2) [13]: -0.0191 (inactive) | cell viability (log2) [14]: 0.0646 (inactive)

COc1ccc2c(=O)c(-c3cc4c(cc3OC)OCO4)coc2c1
cell viability (log2) [5]: 0.0588 (inactive) | cell viability (log2) [6]: -0.078 (inactive) | cell viability (log2) [13]: 0.0766 (inactive) | cell viability (log2) [14]: 0.0171 (inactive)

COC1=CC(=O)C(O)=C/C1=C/C=C/c1ccccc1
cell viability (log2) [5]: 0.0854 (inactive) | cell viability (log2) [6]: 0.141 (inactive) | cell viability (log2) [13]: 0.097 (inactive) | cell viability (log2) [14]: 0.125 (inactive)

N#CC(=C(N)Sc1ccccc1N)C(C#N)=C(N)Sc1ccccc1N
cell viability (log2) (0.025 µM, library screen: screen1, EWS-FLI1 expression: high (no doxycycline)): 0.299 | cell viability (log2) (0.025 µM, library screen: screen1, EWS-FLI1 expression: low (doxycycline-induced shRNA knockdown)): -0.0593 (inactive) | cell viability (log2) [5]: 0.259 (inactive) | cell viability (log2) [6]: 0.136 (inactive) | cell viability (log2) [13]: -0.31 (active) | cell viability (log2) [14]: 0.171 (inactive) | cell viability (log2) (25 µM, library screen: screen1, EWS-FLI1 expression: high (no doxycycline)): -0.459 (active) | cell viability (log2) (25 µM, library screen: screen1, EWS-FLI1 expression: low (doxycycline-induced shRNA knockdown)): 0.0799 (inactive)

N#CC(=C(/N)Sc1ccccc1N)/C(C#N)=C(\N)Sc1ccccc1N
cell viability (log2) [7]: 0.102 (inactive) | cell viability (log2) [8]: 0.0572 (inactive) | cell viability (log2) [15]: -0.0299 (inactive) | cell viability (log2) [16]: -0.0332 (inactive)

FC(F)(F)c1cc(CO[C@H]2CCCN[C@H]2c2ccccc2)cc(C(F)(F)F)c1
cell viability (log2) [7]: 0.151 (inactive) | cell viability (log2) [8]: 0.112 (inactive) | cell viability (log2) [15]: 0.041 (inactive) | cell viability (log2) [16]: 0.077 (inactive)

CC(=O)O.CC(=O)O.[Cd]
cell viability (log2) [5]: 0.129 (inactive) | cell viability (log2) [6]: -0.0033 (inactive) | cell viability (log2) [13]: 0.0042 (inactive) | cell viability (log2) [14]: -0.0745 (inactive)

CC(=O)O[C@@H]1c2c(ccc3ccc(=O)oc23)OC(C)(C)[C@@H]1OC(=O)CC(C)C
cell viability (log2) [5]: 0.0407 (inactive) | cell viability (log2) [6]: -0.0116 (inactive) | cell viability (log2) [13]: 0.121 (inactive) | cell viability (log2) [14]: 0.0173 (inactive)

CC(=O)OC(CC(=O)[O-])C[N+](C)(C)C (stereo not given)
cell viability (log2) [5]: 0.00442 (inactive) | cell viability (log2) [6]: 0.0665 (inactive) | cell viability (log2) [13]: 0.0316 (inactive) | cell viability (log2) [14]: -0.00031 (inactive)
